The panel holds about 83,000 compounds, 20% with a hit somewhere; the sample as a whole holds those more often.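 Single-dose data. Exposure time 48 hours. Values below 10 considered active.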 A number with no mark means an inactive call. Calls of active or inactive are those of the source.

Results on 13 compounds are retold here after PubChem BioAssay (NCI).

Assay in all cases: NCI-60 one-dose screen, 48 h (100 = growth as untreated, 0 = no growth, -100 = all killed)
What all share (settings): 10 µM unless noted

For test [1], the system named is NCI-H23 lung.
In test [2] the test system is NCI-H226 lung.
Test [3] deals with NCI-H322M lung.
The test system of test [4] is HOP-62 NSCLC.
Test [5] has as its system NCI-H460 lung.
Test [6] relates to HOP-92 NSCLC.
Test [7] concerns NCI-H522 lung.
Test [8] has as its system A549/ATCC NSCLC.
Test [9] relates to 786-0 renal.
The subject of test [10] is COLO 205 colon.

As to `COc1ccc(C(=O)c2nc3ccccc3n2CC(=O)c2ccc(F)cc2)cc1`, the growth in test [1] was 88.4%; in [2], 102%; in test [3], 99.8%; in [4] it was 91.4%; in test [5], 108%; in test [6], 95.5%. In addition, the growth is 35.6% in test [7], 98.2% in [8], 87.3% in test [9] and 131% in [10].

As to `COc1ccc(NC(N)=NCCCOc2ccc(F)cc2)cc1`, the growth in test [1] is 64.4%; in test [2], 91%; in test [3] it was 88.1%; in test [4] it was 74.2%; in test [5], 101%; in test [6], 80.8%. In addition, the growth in test [7] was 85.5%; in [8] it was 73.1%; in [9], 89.1%; in [10], -0.958% (active).

With `Cc1cc2c(C(=O)NCC#N)cccc2n1-c1nc2c(c(NCc3ccccc3)n1)CCCC2`, the growth was -41.8% (active) in test [1]; -69.3% (active) in test [2]; -19.5% (active) in [3]; -16.9% (active) in [4]; -35.7% (active) in test [5]; -63.4% (active) in test [6]. The growth is -24.9% (active) in [7], -38.9% (active) in test [8], -56.8% (active) in test [9] and -51% (active) in [10].

Regarding `OC(c1cccc(C(F)(F)F)c1)c1cnccc1NC1CCCCC1` (stereo not given), the growth in [1] is 60.9%; in [2], 82.9%; in test [3], 90.2%; in [4] it was 87.4%; in [5] it was 82.8%; in [6] it was 45.4%. The growth in test [7] was 82.4%; in test [8], 75.8%; in test [9] it was 73.7%; in test [10], -39.9% (active).

Take `O=Cc1ccc(-c2cn3ccnc3c(-c3ccc4ncn(Cc5ccccc5)c4c3)n2)cc1`: the growth in [1] was 45.5%; in test [2], 99.5%; in test [3], 88.8%; in test [4] it was 76.2%; in [5] it was 62.2%; in test [6] it was 57%. Besides, the growth in test [7] is 74.7%; in [8], 103%; in test [9], 53.3%; in [10] it was 126%.

In the case of `CCCCCN1C=C/C(=C\C(=O)N2CCCc3ccccc32)c2ccccc21`, the growth in test [1] is 57.5%; in test [2], 79.3%; in [3], 102%; in test [4] it was 107%; in test [5] it was 91.9%; in test [6] it was 73.5%. Moreover, the growth is 68.5% in test [7], 89.4% in test [8], 95.6% in test [9] and 96.8% in [10].

Take `O=C1/C=C/[C@@H](O)[C@@H]2C[C@@H](O)C[C@H]2/C=C/CCC[C@H](CCc2ccc3ncccc3c2)O1`: the growth was -32.5% (active) in [1]; -28.7% (active) in test [2]; 17.6% in test [3]; 15.3% in test [4]; 15% in test [5]; 30.2% in test [6]. The growth was -53.4% (active) in [7], 19.2% in test [8], -50.2% (active) in test [9] and -98.4% (active) in test [10].

As to `C#CCNC(=O)[C@]1(C)CC[C@]2(C)CC[C@@H]3C(=CC[C@H]4[C@@]3(C)CC[C@H]3C(C)(C)C(=O)CC[C@]43C)[C@@H]2C1`, the growth is 91% in test [1]; 98.7% in [2]; 90.9% in test [3]; 101% in [4]; 97.6% in test [5]; 99.9% in test [6]. In addition, the growth was 79.8% in test [7], 91.6% in test [8], 89.8% in test [9] and 101% in test [10].

Regarding `C=C1C(=O)O[C@H]2[C@H]1CC/C(CNS(=O)(=O)c1cccc3ccccc13)=C\CC[C@@]1(C)O[C@@H]21`, the growth in test [1] was 57.9%; in test [2], 57.8%; in test [3], 91.2%; in test [4], 94.9%; in [5] it was 73.8%; in test [6] it was 12.1%. In addition, the growth in test [7] was -63.9% (active); in [8], 83.5%; in [9], 26.1%; in [10] it was 8.89% (active).

Turning to `COc1ccc(/C=C2\COc3ccc(-c4ccccc4)cc3C2=O)c(OC)c1`, the growth in [1] was 77.9%; in [2], 86.6%; in test [3], 90.2%; in test [4] it was 120%; in test [5], 83.4%; in test [6], 109%. Further, the growth in [7] was 39.7%; in [8], 90.9%; in test [9] it was 83.2%; in test [10] it was 124%.

Take `COc1cc2c(c(O)c1Br)C(=O)c1c(O)cc(C[C@H](C)O)cc1[C@H]2[C@H]1c2cc(C[C@H](C)O)cc(O)c2C(=O)c2c1cc(OC)c(Br)c2O`: the growth was 6.19% (active) in test [1]; 14.3% in [2]; 17.2% in [3]; 16.5% in [4]; 0.308% (active) in test [5]; -21.3% (active) in test [6]. Moreover, the growth is 2.22% (active) in [7], 11.1% in test [8], 10.4% in test [9] and -35.3% (active) in test [10].

On to `O=Cc1cc2ccccc2nc1Oc1ccc(C(F)(F)F)cc1`, for which the growth in test [1] was 85.3%; in test [2], 76.9%; in [3], 94.9%; in [4], 80.9%; in test [5], 98.8%; in test [6], 52.8%. For the same compound, the growth in [7] is 85.4%; in [8], 98.4%; in test [9], 101%; in [10], 83.6%.

In the case of `O=C(Cc1ccc(/C=C/C(=O)c2nccs2)cc1)Nc1ccccc1`, the growth in [1] is 97.3%; in test [2], 100%; in test [3] it was 100%; in test [4], 103%; in [5] it was 103%; in [6] it was 91.3%. Also, the growth was 78.5% in test [7], 88.8% in test [8], 93.8% in test [9] and 122% in [10].
